# Several values for one entry are separate records, joined by “and”; a condition that tells them apart may be missing. Identical values can stand only once. Inconclusive results are not listed. Activity calls are given as the source filed them. Calls come from the whole dose curve; as a rule, active = well fitted curve in the direction sought with a large enough effect; inconclusive = small, poorly fitted or top-dose-only effect, or another doubt; inactive = no such curve, though single readings can be large or run the other way.
# Assay: qHTS Assay for Identifying Gametocytocidal Compounds (AID 743244);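 for max response: actives lower the fluorescent signal which means gametocytes are killed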
# Settings: P. falciparum 3D7 stage III-V gametocytes, alamarBlue, 72 h; max response: hits give low values
# From the text: Malaria cases and deaths have dropped 50% in 29 countries since 2000 due to the combined effects of long-lasting insecticidal bednets, indoor residual spraying, and artemisinin-based combination therapies (ACTs). This success has raised hopes for malaria eradication and consequently stimulated interest in developing new reagents that block gametocyte transmission such as novel and safe gametocytocidal drugs. However, previous drug development efforts have focused primarily on the asexual parasites that cause symptoms, but not malaria transmission. Consequently, patients can remain infectious for weeks after the clearance of asexual parasites and clinical symptoms. To be transmitted from person to person via a mosquito, the parasites must switch from asexual to sexual development and produce male and female gametocytes. Malaria gametocytes consist of five stages (I, II, III, IV and V). The late stage gametocytes (III, IV and V) are difficult to be cultured in vitro and the long lifespan of mature gametocytes allows them being transmitted from host to mosquitoes unless they are completely eliminated by gametocytocidal agents. To identify gametocytocidal compounds which are capable of killing late stage P. falciparum gametocytes, a high throughput gametocyte viability assay was employed. This assay uses oxidoreduction indicator, alamarBlue, as a general measure of metabolic activity of gametocytes. Within live cells, the nonfluorescent resazurin is reduced to resorufin, a bright red fluorescence dye. Fluorescence decreases upon treatment of gametocytocidal compounds. P. falciparum gametocyte (3D7 strain) was used in this study.
# The 1536-well gametocycidal viability assay was based on the previous method of Tanaka et al. Stage III-V gametocytes were tested against three compound libraries, including 4265 compounds from NCGC pharmaceutical collection, 400 from Malaria Box library, and 550 from an internal collection of kinase inhibitors. Briefly, 2.5 ul/well incomplete medium was dispensed into each well of 1,536-well plates using the Multidrop Combi followed by 23 nl compound transferring using the NX-TR Pintool (WAKO Scientific Solutions, San Diego, CA). Then, 2.5 ul/well of gametocytes was dispensed with a seeding density of 20,000 cells/well using the Multidrop Combi. The assay plates were incubated for 72 h at 37C with 5% CO2. After addition of 5 ul/well of 2X AlamarBlue dye (Life Technologies, cat. no. DAL1100), the plates were incubated for 24 h at 37C with 5% CO2 and then were read in a fluorescence detection mode (Ex = 525 nm, Em = 598 nm) on a ViewLux plate reader (PerkinElmer).
# % is set by controls: 0 for no effect and ±100 for the full control effect; potency is the fitted concentration of half-maximal effect.
SMILES,max response,Potency
CC(C)=CCC/C(C)=C/CC/C(C)=C/CCC(=O)OC/C=C(\C)CCC=C(C)C,-4.29% (inactive),–
O=[N+]([O-])c1nccn1CO[C@@H](CO)[C@H](O)CO,-9.19% (inactive),–
O=C(CCCCC(=O)Nc1c(I)cc(I)c(C(=O)O)c1I)Nc1c(I)cc(I)c(C(=O)O)c1I,35.4% (inactive),–
CC(C)OC(=O)c1cc2c(OCC(O)CNC(C)(C)C)cccc2[nH]1 (stereo not given),0.786% (inactive),–
O=C(O)Cc1ccc(OCCNC[C@H](O)c2ccccc2)cc1,-2.47% (inactive),–
CCC1=C[C@@H]2CN(C1)Cc1c([nH]c3ccccc13)[C@@](C(=O)OC)(c1cc3c(cc1OC)N(C)[C@H]1[C@@](O)(C(=O)OC)[C@H](OC(C)=O)[C@]4(CC)C=CCN5CC[C@]31[C@@H]54)C2,–,11.2 µM (active)
CC(=O)N[C@@H](CCC(N)=O)C(=O)O,4.31% (inactive),–
CCOC(=O)OCC/C(SC(=O)OCC)=C(\C)N(C=O)Cc1cnc(C)nc1N,11.2% (inactive),–
COc1ccccc1N1CCN(CCN2C(=O)CC3(CCCC3)CC2=O)CC1,21.4% (inactive),–
C1N2CN3CN1CN(C2)C3,2.07% (inactive),–
Brc1ccc([C@H]2CN3CCSC3=N2)cc1,13.2% (inactive),–
O=C(O)/C=C(\CC(=O)O)C(=O)O,8.32% (inactive),–
CC1(C)O[C@@H]2C[C@H]3[C@@H]4CCC5=CC(=O)C=C[C@]5(C)[C@@]4(F)[C@@H](O)C[C@]3(C)[C@]2(C(=O)CO)O1,-0.0995% (inactive),–
O=C(O)[C@@H](O)[C@H](O)[C@H](O)[C@@H](O)C(=O)O,9.57% (inactive),–
CC(C)C[C@H](NC(=O)CNC(=O)[C@H](Cc1ccc(O)cc1)NC(=O)[C@H](CO)NC(=O)[C@H](Cc1c[nH]c2ccccc12)NC(=O)[C@H](Cc1cnc[nH]1)NC(=O)[C@@H]1CCC(=O)N1)C(=O)N[C@@H](CCCN=C(N)N)C(=O)N1CCC[C@H]1C(=O)NCC(N)=O (stereo in doubt),-1.4% (inactive),–
Cc1cccc(C)c1NC(=O)c1cc(S(N)(=O)=O)c(Cl)cc1O,11.8% (inactive),–
O=C1NC(=O)/C(=C/c2ccc3c(c2)OC(F)(F)O3)S1,-20.1% (inactive),–
CCN1CCN(C(=O)N[C@@H](C(=O)N[C@@H]2C(=O)N3[C@@H]2SC(C)(C)[C@H]3C(=O)O)c2ccccc2)C(=O)C1=O,-7.03% (inactive),–
CCC[C@H](N[C@@H](C)C(=O)N1[C@H](C(=O)O)C[C@@H]2CCCC[C@@H]21)C(=O)OCC,-14.5% (inactive),–
C[N+]1(C)CCC(OC(=O)C(O)(c2ccccc2)C2CCCC2)C1 (stereo not given),-10.9% (inactive) and -9.67% (inactive),–

SMILES,max response,Potency
CCNC(=O)NCCCOc1cccc(CN2CCCCC2)c1,-8.1% (inactive),–
CC(=O)O[C@@H]1C(=O)O[C@@H]2[C@H]1OC(=O)[C@@H]2OC(C)=O,14.5% (inactive),–
OCCc1ccccc1,0.746% (inactive),–
CCN(CC)CCNC(=O)c1ccc(NS(C)(=O)=O)cc1,-10.8% (inactive),–
CN1C(=O)CC(C)(c2ccccc2)C1=O (stereo not given),-8.12% (inactive),–
CC(C)(C)C(=O)OCOC(=O)C1N2C(=O)CC2S(=O)(=O)C1(C)C (stereo not given),0.683% (inactive),–
O=C(c1ccccc1)c1ccccc1,-8.14% (inactive),–
CC1(C)O[C@@H]2C[C@H]3[C@@H]4C[C@H](F)C5=CC(=O)C=C[C@]5(C)[C@@]4(F)[C@@H](O)C[C@]3(C)[C@]2(C(=O)CO)O1,-5.96% (inactive),–
Cc1cc(C(C)(C)C)c(O)c(C(C)(C)C)c1,-17.9% (inactive),–
Cn1cc(S(C)=O)c(=O)c2ccc(F)cc21 (stereo not given),-4.53% (inactive),–
O=C(COCCOCCOCC(=O)Nc1c(I)cc(I)c(C(=O)O)c1I)Nc1c(I)cc(I)c(C(=O)O)c1I,31% (inactive),–
NC(=O)COCCN1CCN(C(c2ccccc2)c2ccc(Cl)cc2)CC1 (stereo not given),-3.31% (inactive),–
N[C@@H](Cn1ccc(=O)c(O)c1)C(=O)O,9.87% (inactive),–
CC(=O)OCC(=O)[C@@]1(O)CCC2C3CCC4=CC(=O)CC[C@]4(C)C3[C@@H](O)C[C@@]21C (stereo not given in full),-8.54% (inactive),–
Cc1ccc(O)cc1,-13.3% (inactive) and 9.92% (inactive),–
OC(CCCN1CCCCC1)(c1ccccc1)c1ccccc1,-13.7% (inactive),–
O=C(OCC1(COC(=O)c2cccnc2)CCCC(COC(=O)c2cccnc2)(COC(=O)c2cccnc2)C1O)c1cccnc1,-9.22% (inactive),–
CCOC(=O)C1=C(C)NC(C)=C(C(=O)OCC)C1c1ccccc1/C=C/C(=O)OC(C)(C)C,4.06% (inactive),–
CC1CN(c2cc3c(cc2F)c(=O)c(C(=O)O)cn3-c2ccc(F)cc2F)CCN1 (stereo not given),-18.1% (inactive),–
CC(=O)OCC(=O)[C@@]1(O)[C@H](OC(C)=O)C[C@H]2[C@@H]3CCC4=CC(=O)C=C[C@]4(C)[C@@]3(F)[C@@H](O)C[C@@]21C,-5.18% (inactive),–
